# Luc counter: Kinase-Glo luciferase inhibition (counter-screen) | Kinase-Glo luciferase, ATP luminescence, 8 min | Potency, µM (top dose mostly 38.3 µM), hits mostly inhibitors | 200,000 compounds, 0.28% hits | AID 1379; note: nearly all actives have a fitted effect of over 60% in size
#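 Compounds were added to a substrate mix at pH 7.2 (50 mM imidazole, 10 uM ATP, within the enzyme's linear range), followed by Kinase-Glo detection reagent; luminescence was measured after 8 minutes at ambient temperature.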
# FLuc modulator: counter-screen for miR-21 project: firefly luciferase inhibitors or activators; P08659; Potency, µM (highest dose often 57.5 µM), most hits filed as inhibitors; 360,000 compounds, 6.9% hits; AID 588342; purified FLuc, Km substrates, luminescence inhibition; note: nearly all actives have a fitted effect of over 55% in size
# Target sequence (P08659 whole entry, looked up): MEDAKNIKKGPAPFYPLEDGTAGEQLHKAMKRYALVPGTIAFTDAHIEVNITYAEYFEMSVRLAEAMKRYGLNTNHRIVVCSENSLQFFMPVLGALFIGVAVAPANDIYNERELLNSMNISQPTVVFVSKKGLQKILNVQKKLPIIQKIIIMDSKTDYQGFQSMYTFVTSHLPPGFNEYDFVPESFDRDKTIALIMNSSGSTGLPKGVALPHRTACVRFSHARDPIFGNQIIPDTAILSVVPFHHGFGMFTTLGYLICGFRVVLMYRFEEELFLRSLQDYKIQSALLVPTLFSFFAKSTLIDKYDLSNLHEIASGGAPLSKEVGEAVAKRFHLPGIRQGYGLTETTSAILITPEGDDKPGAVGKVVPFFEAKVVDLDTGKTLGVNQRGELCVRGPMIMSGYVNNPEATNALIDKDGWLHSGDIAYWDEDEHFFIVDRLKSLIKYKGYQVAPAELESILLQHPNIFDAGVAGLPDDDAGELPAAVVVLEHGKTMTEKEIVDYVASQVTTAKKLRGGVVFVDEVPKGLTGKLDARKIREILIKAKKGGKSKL
#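 Biochemical qHTS of compounds, final roughly 60 µM downward over six points, against 10 nM purified firefly luciferase using Km concentrations of substrates (10 uM D-luciferin, 10 uM ATP) in Tris acetate pH 7.5 buffer; luminescence output.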
# NPC1 prom act: NPC1 promoter activation | Huh7 NPC1 promoter luciferase reporter, 24 h | Potency, µM (titrated, usually from 9.22 µM), usual class: activators | 320,000 compounds, 2.4% hits; note: nearly all actives have a fitted effect of over 60% in size
#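 Compounds in DMSO were transferred onto Huh7 NPC1-luciferase reporter cells pre-incubated 2 h; after 24 h at 37 °C, Amplite reagent was dispensed and luminescence recorded 10 min later.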
# SMN2 splice up: SMN2 splice variant enhancement | 210,000 compounds, 2.8% hits | Potency, µM (top dose mostly 46.1 µM), hits mostly activators | HEK293 SMN2-luciferase splicing reporter, luminescence, 30-36 h | AID 1458; note: nearly all actives have a fitted effect of over 55% in size
#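 HEK293 cells carry an SMN2 minigene-luciferase reporter in which exon 7 inclusion puts luciferase in frame. Cells were seeded at 2000 cells/well, attached for 10-12 hours, then exposed to compounds for 30-36 hours at 37C before ONE-Glo luminescence.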
# Rab9 prom act: activators of Rab9 promoter. Huh7 Rab9 promoter-luciferase reporter, luminescence, 24 h. Potency, µM (top dose mostly 9.22 µM), actives largely listed as activators. 320,000 compounds, 2.8% hits; note: nearly all actives have a fitted effect of over 60% in size
#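 Steps: seed 1500 Huh7 Rab9-luc cells per well, rest 2 h at 37 °C; add compound in DMSO; incubate 24 h; add luciferase reagent, 10 min ambient; read luminescence.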
# A number is an active result; n = inactive; u = inconclusive; x = no result given; [ ] = dose if it differs, or a comment. Only some compounds are listed: those with a hit (about 7.3% of all), similar ones and a draw of the others. Calls come from the whole dose curve; as a rule, active = well fitted curve in the direction sought with a large enough effect; inconclusive = small, poorly fitted or top-dose-only effect, or another doubt; inactive = no such curve, though single readings can be large; an effect the other way counts as inactive or inconclusive.
SMILES,Luc counter,FLuc modulator,NPC1 prom act,SMN2 splice up,Rab9 prom act
CCc1nc2oc3cc(OC)ccc3c(=O)c2c(=O)n1-c1ccccc1,n,n,u,25µM,u
COc1cc(SC)ccc1C(=O)NCC1CCCCC1,x,15µM,n,x,n
CCCC(=O)C1=C(c2ccc(C)cc2)N(C(=O)CCC)n2cnnc2S1,x,n,x,x,x
O=C(O)c1coc2ccccc12,x,n,n,x,n
COc1ccc(C(=O)Nc2cccc(C)c2)cc1,u,3.4µM,1.3µM,11µM,1.3µM
Cc1ccc(CNC(=O)c2cc(-c3ccc(Cl)cc3)on2)cc1,x,n,x,x,x
Cc1oc(C(C)(C)C)cc1C(=O)Nc1ccc2c(c1)OCO2,x,u,n,x,n
CN(C)c1ccc(C(=O)N=c2sccn2C)cc1[N+](=O)[O-],x,9.5µM,2.2µM,x,3.2µM
COc1ccc(NC(=O)Nc2ccc(N(C)C)cc2)cc1,n,3µM,2.5µM,13µM,2.2µM
CCC(=O)N1CCc2cc(S(=O)(=O)NC(C(=O)NCCc3ccc(Cl)cc3)C(C)C)ccc21 (stereo not given),x,n,x,n,x
CCOC(=O)c1oc2c(c1C)/C(=N/O)CCC2,11µM,u,u,22µM,n
Cc1ccc(Cn2cccc(NC(=O)c3ccco3)c2=O)cc1,n,15.1µM,n,n,u
Cc1cccc(NC(=O)c2c(O)c3ccccc3[nH]c2=O)c1,x,u,1.58µM,x,0.708µM
C/C(=N\NC(=O)CSCc1ccccc1Cl)c1cc(O)ccc1O,n,19µM,n,x,n
CCN(CC)c1ccc2cc(NC(=O)CCC(=O)O)c(=O)oc2c1,n,6.7µM,n,n,n
O=C(OCc1nc2ccccc2s1)c1cccc(N2C(=O)CCC2=O)c1,n,u,n,n,n
Cc1ccccc1NC(=O)Cc1c(O)c2ccccc2[nH]c1=O,n,n,n,n,n
COc1ccc2nc(NC(=O)c3ccc(-n4nc(C)cc4C)cc3)sc2c1,n,n,n,n,n
CCc1cc2c(cc3c(=O)n(CC(=O)NC4CCCCC4)nc(CC)n32)s1,x,n,x,n,x
COC(=O)CN1C(=O)S/C(=C/c2ccc(N3CCCCC3)o2)C1=O,n,19µM,n,n,u
O=c1c(N2CCCCC2)csc2ccc(F)cc12,x,6µM,x,x,x
c1ccc(CNc2ncnc3c2ncn3C2CCCCO2)cc1 (stereo not given),n,27µM,u,u,u
c1ccc(CN2CCC(=NNc3nc4ccccc4[nH]3)CC2)cc1,n,19µM,n,n,n
Cc1cc(C)c2oc(C(=O)Nc3c(C(=O)c4ccccc4)oc4ccccc34)cc(=O)c2c1,x,n,x,n,x
O=C(NCc1ccccc1)c1cccn1-c1nnc(N2CCCCC2)s1,x,n,x,x,x
SMILES,Luc counter,FLuc modulator,NPC1 prom act,SMN2 splice up,Rab9 prom act
Cc1cccn2c(Nc3ccc4c(c3)OCCO4)c(-c3ccc(Br)o3)nc12,x,u,x,n,x
CCOc1cc(C(=O)N=c2sccn2C)ccc1OC(F)F,x,n,n,x,u
O=C(/C=C/c1c(F)cccc1Cl)c1ccc(F)cc1,u,6.7µM,n,n,n
Cc1cc(=O)n2nc(N3CCC(C(=O)Nc4ccc(C)c(Cl)c4)CC3)sc2n1,x,n,x,n,x
COC(c1ccccc1)c1nnc(CCC(=O)N(C)C(C2CC2)C2CC2)o1 (stereo not given),n,13µM,u,x,2.8µM
O=C(NCCc1cccc(Cl)c1)c1ccc(Cl)c([N+](=O)[O-])c1,n,u,n,n,n
Cc1ccc(NC(=O)c2c(NC(=O)C(F)(F)F)sc3c2CCCCC3)cc1,x,11µM,x,n,x
COC(=O)N/N=C/c1cn(Cc2ccccc2F)c2ccccc12,x,n,n,x,n
O=C(Nc1ccc(F)cc1)c1nc2c(nnn2Cc2cccc3ccccc23)c(=O)[nH]1,x,27µM,n,x,n
CCc1cccc(C)c1NC(=O)CSc1nc2c(c(=O)[nH]1)CCC2,x,n,x,x,x
CCOC(=O)C1CCCc2c1[nH]c1c(C(N)=O)cccc21 (stereo not given),n,n,n,n,n
COc1cc2c(C#N)c(N3CCN(C)CC3)nc(N)c2c(N)n1,n,u,n,n,n
Cc1ccc(Cl)cc1Nc1nn2c(=O)c3ccc(C(=O)NC(C)c4ccccc4)cc3nc2s1 (stereo not given),x,n,x,x,x
O=C(CN1C(=O)C2CCCCN2c2ccc(C(=O)N3CCCC3)cc21)NCc1cccc(F)c1 (stereo not given),x,n,x,x,x
COc1cccc(C(=O)NCCc2csc(-c3ccc(Cl)cc3)n2)c1,x,21µM,x,x,x
Cc1ccc2oc(-c3cccc(NC(=O)C4CCCO4)c3)nc2c1 (stereo not given),n,4.26µM,n,12.6µM,n
CCCC(=O)N1c2nc(C(C)C)nn2C2(CCCCC2)[C@@H]2CCCC[C@@H]21,x,n,x,x,x
